# Most compounds without a hit are left out; they make up all but 1.2% or so of the library.
# RXFP1 agonist: qHTS Assay for Agonists of the Relaxin Receptor RXFP1; Relaxin receptor 1 (Homo sapiens), Q9HBX9; HEK293T-RXFP1 cAMP TR-FRET, 30 min; response scale: percent of porcine relaxin response, buffer zero; Potency, µM (titrated, usually from 57.5 µM), most hits filed as activators; 370,000 compounds, 0.3% hits; active = well fitted activation curve with a large enough effect; inconclusive = small, poorly fitted or top-dose-only effect; also: nearly all actives have a fitted effect of over 60% in size
# Target sequence (Q9HBX9 whole entry, looked up): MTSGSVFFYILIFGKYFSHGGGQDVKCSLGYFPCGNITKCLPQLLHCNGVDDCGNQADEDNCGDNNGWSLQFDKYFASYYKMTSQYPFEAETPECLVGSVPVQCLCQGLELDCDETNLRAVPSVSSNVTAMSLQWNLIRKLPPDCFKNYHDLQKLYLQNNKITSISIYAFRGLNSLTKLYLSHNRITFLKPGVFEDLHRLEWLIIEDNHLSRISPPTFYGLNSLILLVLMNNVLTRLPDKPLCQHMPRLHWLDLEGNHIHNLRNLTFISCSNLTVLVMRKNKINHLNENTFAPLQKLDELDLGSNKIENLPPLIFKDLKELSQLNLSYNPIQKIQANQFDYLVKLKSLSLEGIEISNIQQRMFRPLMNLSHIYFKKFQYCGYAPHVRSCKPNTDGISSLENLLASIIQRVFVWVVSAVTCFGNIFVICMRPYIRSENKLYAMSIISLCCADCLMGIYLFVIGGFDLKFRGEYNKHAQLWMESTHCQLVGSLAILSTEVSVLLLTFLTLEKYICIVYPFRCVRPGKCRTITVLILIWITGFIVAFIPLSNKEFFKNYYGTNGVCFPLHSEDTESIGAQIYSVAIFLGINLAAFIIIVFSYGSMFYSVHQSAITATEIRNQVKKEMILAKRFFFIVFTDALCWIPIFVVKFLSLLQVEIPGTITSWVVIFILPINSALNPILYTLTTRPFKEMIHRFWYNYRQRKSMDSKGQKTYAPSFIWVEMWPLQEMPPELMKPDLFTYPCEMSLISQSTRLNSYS
#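 HEK293 cells stably expressing RXFP1, treated 30 min at 37C with compounds plus PDE4 inhibitor Ro 20174; cAMP measured by HTRF TR-FRET. Normalized to buffer and 29 nM porcine relaxin; EC50 by Hill fit.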
# Akt phos inh: HTS Assay for Inhibitors of Akt Phophorylation: Primary Screen; 360,000 compounds, 0.32% hits; activity change, % for hits at 50 µM; AID 651550, 2012; Neuro2A IGF-stimulated pAkt S473 HTRF, 20 min; stronger effect = lower value; in the data active = activity change below about -80%; inconclusive = mostly about -51% to -80%
#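 Single-point screen (50 µM final compound) in Neuro2A cells stimulated 20 min with 6 nM IGF at 37 deg C. After lysis, Ser473-phosphorylated Akt read by HTRF (ex 330 nm, em 615/665 nm) as the 665/615 ratio.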
# gsp agonist: qHTS for Agonist of gsp, the Etiologic Mutation Responsible for Fibrous Dysplasia/McCune-Albright Syndrome: qHTS | gsp mutant cells, cAMP HTRF, 30 min | Potency, µM (doses to about 76.9 µM), usual class: activators | 340,000 compounds, 0.13% hits | AID 624287, 2012; active = well fitted activation curve with a large enough effect; inconclusive = small, poorly fitted or top-dose-only effect, or another doubt; inactive = no such curve, though single readings can be large or run the other way; cell line not stated here;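 also: phosphodiesterase inhibitor Ro 20-1724 added with compounds to block cAMP breakdown; nearly all actives have a fitted effect of over 60% in size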
#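 Cells in DMEM/10% FBS with G418 were pretreated with compounds in DMSO plus […] (300 uM stock) for 30 min at 37C. cAMP was measured by HTRF (cAMP-d2 plus anti-cAMP antibody-K) after 30 min at room temperature.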
# gsp antag: qHTS for Antagonists of gsp, the Etiologic Mutation Responsible for Fibrous Dysplasia/McCune-Albright Syndrome: qHTS; gsp-mutant cells, cAMP HTRF, 30 min; Potency, µM (top dose mostly 76.9 µM), usual class: inhibitors; 340,000 compounds, 0.4% hits; AID 624288, 2012; calls by dose curve; cell line not stated here;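 also: intracellular cAMP measured with PDE inhibitor Ro 20-1724 present during compound exposure; nearly all actives have a fitted effect of over 65% in size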
#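 Measurement of cellular cAMP by homogeneous time-resolved fluorescence following a 30 min compound exposure at 37C. The PDE inhibitor […] was present throughout; the assay buffer was DPBS with 0.05% BSA and 0.005% Tween 20.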
# RXFP1 antagonist: qHTS Assay for Antagonists of the Relaxin Receptor RXFP1; Relaxin receptor 1 (Homo sapiens), Q9HBX9; activity change, negative = inhibition, % at 57.5 µM; AID 1259400, 2018; 350,000 compounds, 0.59% hits; HEK293-RXFP1, relaxin-stimulated cAMP HTRF, 30 min; stronger effect = lower value;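 active = activity change of -60% or lower, but not beyond a set lower limit; inconclusive = change between -60% and -40%, or beyond the set limit; inactive = change above -40%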
# Numbers stand for hits; - = inactive; ? = inconclusive; . = no result given; [ ] = dose if it differs, or a comment.
SMILES,RXFP1 agonist,Akt phos inh,gsp agonist,gsp antag,RXFP1 antagonist
COC(=O)c1cccc(Nc2c(-c3ccc(O)c(OC)c3)nc3nc[nH]n23)c1,-,.,.,.,-
CCS(CC)=NS(=O)(=O)c1ccc(NC(C)=O)cc1,-,-118%,-,-,-
COC(=O)c1cc2oc(C)cc2n1Cc1ccc(Cl)cc1,-,.,.,.,-
CC(C)=CCC/C(C)=C/CC/C(C)=C/CCC(=O)OC/C=C(\C)CCC=C(C)C,.,.,.,.,-
CC(=O)N1CCCc2ccc(NC(=O)c3ccc(C(F)(F)F)cc3)cc21,-,.,.,.,-
CC(=O)N1CCN(C(=O)c2ccc(-n3c(C)ccc3C)cc2)CC1,-,-,-,-,.
COc1cc(NC(=O)c2ccc3c(c2)OCO3)ccc1NC(=O)C(C)C,-,-115.0%,-,-,-
Cc1ccc(-c2nnc(SCC(=O)O)n2N)cc1,-,-,?,-,-
Cc1ccc(N(CCC#N)C(=O)CSc2nc3ccccc3c(=O)[nH]2)cc1,-,-,-,50µM,-
CCCOc1ccc(C(=O)Nc2ccc3oc(-c4ccc(N(C)C)cc4)nc3c2)cc1,3.2µM,.,.,.,-
CCN(CC)CCCNc1ccc2ncn3c4ccc(O)cc4c(=O)c1c23,.,-,11.2µM,?,-
NC(=S)N/N=C/c1ccc(/C=N/NC(N)=S)cc1,-,-,-,-,-
O=[N+]([O-])c1cccc(N/N=C/c2cccc(O)c2O)c1,-,-,-[15.4 µM],-,-87
O=C(Cc1ccc(-n2c(=S)[nH]c3ccccc3c2=O)cc1)N1CCN(c2ccccc2)CC1,-,-,-,-,?
Cc1ccc(NC(=O)CN2C(=O)c3cccnc3Oc3ccc(Cl)cc32)cc1,-,.,.,.,-
Clc1ccc(CN2CCc3c([nH]c4ccccc34)C2)cc1Cl,-,-,-,-,-64
Cc1nc2c(C(=O)NCCc3ccc(Cl)cc3)cnn2c(C)c1Cc1ccc(F)cc1,-,.,.,.,-61.4
Cc1cc(C)cc(-n2ccnc2SCC(=O)Nc2ccccc2F)c1,-,.,.,.,.
Cc1cn([C@H]2C[C@H](F)[C@@H](CO)O2)c(=O)[nH]c1=O,.,.,.,.,-
CCC(C)NC(=O)c1ccc(-n2c(=S)[nH]c3ccccc3c2=O)cc1 (centres undefined),-,-,-[15.4 µM],-,-104.7
COc1ccccc1Oc1ccc2c(c1)C(=O)N(c1cccc(O)c1)C2=O,-,.,-,?,-
N#C/C(=C\c1ccc[nH]1)C(=O)Nc1ccccc1Cl,-,-,?,32µM,-
O=C(NC(=S)Nc1ccc2c(c1)OCCO2)c1ccccc1,-,-,-,31.6µM,-
CCCS(=O)(=O)c1nc(S(=O)(=O)c2ccc(C)cc2)c(NCCCN2CCCC2=O)s1,-,-,2.8µM,-,-
O=C(c1cc(Cl)nc2ccccc12)N1CCN(S(=O)(=O)c2cccc(C(F)(F)F)c2)CC1,-,-,-[15.4 µM],-,-77
SMILES,RXFP1 agonist,Akt phos inh,gsp agonist,gsp antag,RXFP1 antagonist
O=c1cc(-c2ccccc2)[nH]n1-c1nc2ccccc2[nH]1,-,-,-,-,-75.6
Cc1cc(C(=O)N/N=C/c2ccc(OCc3ccccc3)cc2)c(C)o1,-,-,-[15.4 µM],-,-
CCOC(=O)CNC(=O)CSc1nc(-c2ccccc2)ns1,-,-,-[15.4 µM],-,-
COC(=O)Cc1c(C)c2ccc3c(c2oc1=O)CN(Cc1ccccc1OC)CO3,?,.,.,.,-
CCOC(=O)N1CCC(=NNC(=O)c2cc3ccccc3cc2O)CC1,-,-,-,-,-
CCCCNC(=O)c1sc(=S)n2c1[nH]c(=O)c1ccc(C(=O)NCCc3ccc(OC)c(OC)c3)cc12,-,-,?,35µM,-
CSc1ccc(CN2CCc3c([nH]c4ccccc34)C2)cc1,-,-,-[15.4 µM],-,-
CN(C)S(=O)(=O)c1ccc2c(c1)/C(=C/c1cc3c([nH]1)CCCC3)C(=O)N2,-,-,.,10µM,.
COc1ccc(CC(=O)Nc2nc(-c3ccc(OC)c(OC)c3)cs2)cc1OC,-,-,-[15.4 µM],28.2µM,-
COC(=O)Sc1nc(N2CCOCC2)c2c(c1C#N)CC(C)(C)OC2,-,-,14µM,-,-
CCC(Cc1ccccc1)NC(=O)Cn1cccc1C(=O)c1ccccc1 (centres undefined),-,.,-,-,-114
CCOc1ccc(NC(=S)Nc2ccc(OCC)cc2)cc1,-,-,-[15.4 µM],35.5µM,-
O=C(CN1C(=O)c2cccc3cccc(c23)C1=O)NCCN1CCOCC1,14µM,-,?,-,-
Cc1cccc(Nc2nc3c(s2)CCCC3)c1,-,-,-,-,-
O=C(Cn1ncc2c(=O)oc3ccccc3c21)N1CCN(c2ccc(Cl)cc2)CC1,-,.,.,.,.
O=S(=O)(Nc1ccc(Br)cc1)c1ccc2nc(-c3ccccc3)[nH]c2c1,-,.,.,.,.
CN(C)CCN(Cc1ccsc1)c1ccccn1,.,.,.,.,-
Cn1cc(C(=O)c2ccc(Cl)cc2)cc1-c1nc2ccccc2n1C,-,-,?,35µM,-
CNC(=O)c1c(NC(=O)c2ccco2)sc(C)c1C,-,-,-[15.4 µM],-,-88
Cc1ccc(NC(=O)CSc2cn(CC(=O)N3CCOCC3)c3ccccc23)cc1Cl,-,.,.,.,-
Cc1ccccc1OCc1ccc(-c2nc(C#N)c(N3CCC(C(N)=O)CC3)o2)o1,-,.,.,.,-
Cc1nc(SCC(=O)N2CCN(C(=O)c3cccs3)CC2)c2c(C)c(C)sc2n1,-,-,?,-,-64
C/C(=N\NC(=O)c1ccccc1[N+](=O)[O-])c1ccc(Br)s1,-,-,-[15.4 µM],-,-66
Cc1cccc(-n2cnc3cc(C(=O)NC4CCCCCC4)ccc32)c1,-,.,.,.,-
CCS(=O)(=O)N1CCCc2cc(C(=O)Nc3cc([N+](=O)[O-])ccc3C)ccc21,-,.,.,.,.
SMILES,RXFP1 agonist,Akt phos inh,gsp agonist,gsp antag,RXFP1 antagonist
O=C(Cc1ccc(NC(=O)N2CCCCc3ccccc32)cc1)NCc1ccccc1Br,-,.,.,.,.
CCn1c(/C=C/c2ccc(O)cc2)nc2ccccc2c1=O,-,-,-[15.4 µM],-,-70.7
CCOC(=O)N1CCN(C(=O)CSc2ccc3nnc(CCNC(=O)c4ccccc4)n3n2)CC1,?,-,12.6µM,-,-
CCN(CC)S(=O)(=O)c1ccc(-c2nnc(SCc3nnc(-c4ccc(C)cc4)o3)n2CC)cc1,-,.,-,-,-
COc1ccc(NC(=O)Cn2c(=O)n(Cc3ccccc3Cl)c(=O)c3cc(OC)c(OC)cc32)cc1OC,25µM,.,.,.,.
CCCCCOc1ccc(C2SC(=O)NC2=O)cc1OCC (centres undefined),.,.,.,.,-
